Assay outcomes deposited in PubChem by Buhrlage Lab, Dana-Farber Cancer Institute and Novartis Institutes for BioMedical Research (Cambridge, Mass).
USP28 block = inhibitors of human USP28 deubiquitinase. Q96RU2. purified USP28, Ub-rhodamine cleavage fluorescence, 30 min. inhibition, % at 25 µM. 47,000 tested, 3% active. AID 1645857
USP17 inh = inhibitors of human USP17 deubiquitinase; A8MUK1; 47,000 tested, 6.5% active; inhibition, % at 50 µM; purified USP17, Ub-rhodamine cleavage fluorescence, 3 h
USP8 block = human USP8 deubiquitinase inhibition; P40818; purified USP8, Ub-rhodamine cleavage fluorescence, 30 min; inhibition, % at 20 µM; 47,000 tested, 4.2% active
USP30 inh = blocks human USP30 ubiquitin-rhodamine cleavage; inhibition, % at 25 µM; 47,000 tested, 5.3% active; AID 1645860; purified USP30, Ub-rhodamine cleavage fluorescence
USP10 block = inhibitors of human USP10 deubiquitinase; purified USP10, Ub-rhodamine fluorescence, 60 min; inhibition, % at 20 µM; AID 1645856; 47,000 tested, 1.1% active; Q14694
The depositor's hits bear a star; i = inactive; . = no result given. Sampled rows, rich in hits. Any-hit rate of the full collection: about 13%. Cut-off read from the data, not from the text of the source: active = inhibition above about 30%; inactive = the rest.

SMILES	USP28 block	USP17 inh	USP8 block	USP30 inh	USP10 block
O=C(COC(=O)c1ccc(Cl)cc1)Nc1ccc2[nH]c(=O)[nH]c2c1	31*	14	34*	74*	8
O=C(Cn1c(=O)c2sccc2n(Cc2ccc([N+](=O)[O-])cc2)c1=O)NCCc1ccccc1	16	26	11	50*	38*
CCOc1ccc2cc3c(nc2c1)OC(=O)N(Cc1ccc(C)o1)C3	13	21	15	53*	3
O=C(NCc1noc(Cc2ccccc2)n1)c1ccc(-c2noc(C3CC3)n2)cc1	13	9	-1	17	4
Cc1nc(C2(NC(=O)Nc3cccc(C#N)c3)CCCC2)no1	5	3	12	11	2
Cc1ccc2ccc3c(c2n1)OC(N)=C(C#N)C3c1ccncc1 (stereo unspecified)	-20	6	66*	-8	-2
Cc1cc(NC(=O)COc2ccc3oc4c(c3c2)CCCC4)n(-c2ccccc2)n1	.	73*	19	.	39*
Cc1ccc2c(c1)[nH]c1c(N3CCc4ccccc4C3)ncnc12	6	43*	35*	-53	3
O=C(c1cc(-c2cccnc2)n[nH]1)N1CCn2ncnc2C1	1	-2	13	15	-1
CCc1nc(-c2ccc(C(=O)N3CCN(c4ccc(C(C)=O)cc4)CC3)cc2)no1	4	2	6	-4	-2
Cc1cccc(NC(=O)c2nnn(-c3ccccc3Cl)c2C)c1C	39*	10	11	18	2
O=C(c1csc(-c2ccc(N3CCOCC3)nc2)n1)N1CCOCC1	0	5	6	0	-1
Nc1cnc(CC2CCCN(C(=O)CCc3ccc(F)cc3)CC2)cn1 (stereo unspecified)	-3	-10	0	-6	-2
Cc1cccc(CNC(=O)c2cnc3sc4c(n3c2=O)CCCC4)c1	7	16	2	37*	8
CCc1ccccc1NS(=O)(=O)c1c(C)[nH]c(C)c1-c1nc(C)no1	3	2	13	-3	1
Cc1ccc(Nc2nc(O)c(CC(=O)Nc3cccc(Cl)c3C)s2)cc1C	6	14	63*	15	30*
Cc1cccc(C(=O)N2CCc3cc(-c4nc(NC(=O)CNc5ccccc5)sc4C)ccc32)c1	17	60*	57*	20	19
O=C(CC1CCCCC1)N1CCCC(Cc2cnc(-c3ncc[nH]3)cn2)C1 (stereo unspecified)	-2	-14	-32	-6	0
Cc1ccc(S(=O)(=O)Nc2cccc(Cl)c2)cc1NC(=O)CCC(=O)c1ccc(Cl)cc1	-12	0	7	18	34*
O=C(Cc1ccc(Cl)cc1Cl)N1CCC[C@H]1[C@H](O)c1nccs1	-7	-42	-76	-2	1
O=C(Nc1ccc2c(c1)OCCO2)c1cc(-c2ccccn2)nc2ccccc12	-11	2	6	-27	-1
COc1ccc(S(=O)(=O)NC(C)C(=O)NCCCO)cc1C (stereo unspecified)	5	-28	-150	-26	-4
Cc1ccccc1NC(=O)Cn1cc(-c2nc(C3CC3)no2)ccc1=O	-3	13	-2	70*	-1
O=C(CCn1c(=O)c2sccc2n(Cc2ccc([N+](=O)[O-])cc2)c1=O)NCc1ccccc1	28	52*	61*	50*	39*
O=C(CN1C(=O)COc2ccc(Cl)cc21)Nc1cccc2ncccc12	-5	60*	73*	-114	-6
SMILES	USP28 block	USP17 inh	USP8 block	USP30 inh	USP10 block
CC(C)c1ccc(NC(=O)C2C3C=CC4(O3)C2C(=O)N(CCCN2CCC(Cc3ccccc3)CC2)C4C(=O)NC2CCCCC2)cc1 (stereo unspecified)	18	0	-10	36*	3
O=C(Cn1cnc2sccc2c1=O)N1CCc2ccccc21	19	27	-18	-26	-4
O=C(NCCC1=CCCCC1)c1cnn2c3c(cnc12)CCCCCC3	28	20	15	38*	10
COc1ccc(NC(=O)COc2ccc(C(=O)c3ccc(F)cc3)cc2)c(OC)c1	-1	10	9	9	1
CC(C)=CCC/C(C)=C/CC/C(C)=C/COc1c(O)cc(C=O)c(C=O)c1O	81*	81*	71*	44*	78*
Cc1ccc(-n2c(C)cc(C(=O)N3CCCC(c4nnc5ccccn45)C3)c2C)cc1 (stereo unspecified)	-61	-103	-222	-258	-3
Cc1cccc(N2CCN(C(=O)c3cc(=O)n(C)c4c3c(=O)n(C)c(=O)n4C)CC2)c1C	3	3	-44	0	-1
O=C(COC(=O)c1ccc2ncsc2c1)Nc1cccc(F)c1	17	3	-1	-4	-1
COc1ccccc1Nc1ncc(C(=O)NCCc2ccc(Cl)cc2)c2ccccc12	7	81*	37*	12	8
